Assay outcomes as filed in PubChem BioAssay.
The list is not random: actives were taken first. Their share in the collection is about 3.1%.
EBV LMP1 NFkB – reduces LMP1-driven NF-kappaB luciferase signal; LMP1-induced NF-kappaB luciferase reporter cells, luminescence; inhibition, % at 12.5 µM; hit rate 0.69% among 350,000; AID 504558; in the data active = inhibition above about 41%; inconclusive = no clear call, values can overlap the other calls;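 also: 0% = neutral control wells and 100% = reference inhibitor control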
LGR2 inh – blocks bursicon-induced cAMP signaling via Drosophila LGR2. HEK293 LGR2, CRE-luciferase, bursicon-stimulated, 4 h. inhibition, % at 9.99 µM. hit rate 0.35% among 380,000;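 active = drop in luminescence signal, shown as inhibition above about 50% in the replicate tests, limit read from the data, passing the limit was not always enough; inconclusive = probably only some replicates passing the limit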;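 also: agonist challenge used bursicon conditioned medium at about half maximal strength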
EWS-Fli inh – EWS/Fli transcriptional activity inhibition. hit rate 0.67% among 350,000. A673 NR0B1-luciferase reporter, viability-normalised. inhibition, % at 12.6 µM;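 active = mean inhibition of at least 50% after viability correction, with every replicate also passing that limit; inconclusive = mean reaches 50% but only one of two replicates passes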;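 also: firefly luciferase signal divided by Alamar Blue viability fluorescence both relative to DMSO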
PAX8 reporter – lowers PAX8-driven luciferase in RMG-I cells | RMG-I TPO-luciferase reporter, SteadyGlo, 24 h | inhibition, % at 12.6 µM | hit rate 1.2% among 360,000 | AID 652154;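 active = mean replicate inhibition at least 60% with every replicate also reaching 60%; inconclusive = only one of the two criteria is met; inactive = mean below 60% and not all replicates reaching 60%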;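 also: luciferase light reporting Pax8 driven TPO promoter activity; plate controls were median of neutral control wells for no effect and mitoxantrone controls for full effect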
TWEAK-Fn14 inh – TWEAK-Fn14 signaling inhibition | TWEAK-stimulated Fn14 reporter cells, luciferase luminescence, 8 h | inhibition, % at 10 µM | hit rate 2% among 360,000 | AID 1159606; in the data active = inhibition above about 50%
TROY NFkB inh – TROY signaling inhibition; hit rate 0.98% among 360,000; Q293 LMP1-TROYcd NF-kB luciferase reporter, 4 h; inhibition, % at 10 µM; AID 1347056;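 active = compounds whose plate-normalised and pattern-corrected inhibition of the luciferase reporter signal at the single screening dose is 50% or more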
Active calls of the source: *; ? = inconclusive; nt = not tested or not shown; ! = not confirmed by another sample.

SMILES | EBV LMP1 NFkB | LGR2 inh | EWS-Fli inh | PAX8 reporter | TWEAK-Fn14 inh | TROY NFkB inh
CC(NNC(=S)N1CCCCCC1)c1ccc2ccccc2n1 (stereo not drawn) | nt | 0.9 | 3.3 | 81.3* | -11.0 | 12.3
N#C[C@H]1[C@@H](c2ccc(C#Cc3cccc(F)c3)cc2)[C@@H](CO)N1C(=O)C1CCC1 | nt | 2.8 | -2.4 | nt | nt | nt
Cc1ccc(Cc2c(C3CCCCC3)nc3c4ccccc4ccn23)cc1 | nt | 18.9 | -39.0 | -12.9 | 59.7* | 68.9*
O=C1/C(=C\c2ccsc2)N2CCC1CC2 | -1.8 | -8.4 | 7.3 | 13.6 | 1.5 | 5.8
CNC(=O)c1cn2c3c(ccc(Cl)c3c1=O)OC(C)C2 (stereo not drawn) | -3.9 | 14.9 | -17.9 | -8.6 | 1.0 | -15.9
O=C(C[C@H]1C=C[C@H](NC(=O)c2cccc(F)c2)[C@@H](CO)O1)NCc1ccccc1 | nt | 7.2 | -3.9 | -13.4 | nt | nt
COc1ccccc1NC(=O)c1oc2ccccc2c1C | -21.3 | -26.8 | -44.0 | -34.6 | -38.9 | -59.8
COc1ccc([Si](C)(C)[C@H]2[C@H](CCO)O[C@@]3(C(=O)N(Cc4cccc(NC(C)=O)c4)c4ccccc43)[C@@H]2C)cc1 | nt | nt | 20.9 | ? | nt | nt
C[N+]1=C(/C=C/Nc2ccccc2Cl)C(C)(C)c2ccccc21 | 4.5 | 6.7 | nt | nt | 25.6 | 46.2
CCC(=O)Nc1ccc2c(c1)C(=O)N(C)C[C@H](OC)[C@H](C)CN(C(=O)C1CC1)[C@H](C)CO2 | nt | 7.3 | -7.8 | -7.5 | nt | nt
O=C(O)/C=C/c1ccc(Cn2ccnc2)cc1 | 59.5*! | 13.5 | -6.8 | -31.3 | 22.8 | 3.2
Cc1noc(C)c1NC(=O)Nc1ccc2c(c1)CC(=O)N([C@H](C)CO)C[C@@H](C)[C@@H](CN(C)C(=O)NC(C)C)O2 | nt | 3.7 | -3.9 | -5.8 | nt | nt
O=C(NCc1ccc2c(c1)OCO2)c1nc(S(=O)(=O)Cc2ccccc2F)ncc1Cl | 11.4 | 7.6 | nt | 36.1 | 78.9* | 76.1*
Cc1ccccc1NC(=O)c1ccc(F)c(S(=O)(=O)N2CCN(c3ccccn3)CC2)c1 | 14.0 | 2.5 | 18.0 | nt | 33.8 | 15.7
C[C@@H]1CN([C@H](C)CO)C(=O)c2cccc(NC(=O)C3CCCCC3)c2O[C@@H]1CN(C)C(=O)Nc1ccc2c(c1)OCO2 | nt | 19.9 | 0.3 | 6.8 | nt | nt
COc1cc(C(=O)N(C(C)C)C2CCCCC2)cc(OC)c1OC | -3.9 | -8.8 | 2.3 | 12.6 | -25.5 | -7.0
O=C(N/N=C/c1ccco1)c1cccc([N+](=O)[O-])c1 | -1.0 | nt | -6.5 | -15.3 | 13.7 | -10.2
O=C(C[C@H]1CC[C@@H](NC(=O)C2CCC2)[C@H](CO)O1)NCc1ccccc1Cl | nt | 8.2 | -7.0 | -2.0 | nt | nt
CC(C)NC(=O)CN1C(=O)c2ccccc2S1(=O)=O | 8.1 | 20.0 | 20.2 | -8.5 | -12.0 | -28.1
CN(C)c1nc(C=C(C#N)C#N)c(Cl)n1-c1ccc(F)cc1 | -47.4 | 16.3 | 38.0 | 68.1* | 71.8* | 16.2
Cn1nc(C(F)(F)F)c2cc(C(=O)Nc3ccc(C(F)(F)F)cc3)sc21 | 14.3 | 24.4 | 8.1 | 8.5 | 40.6 | 51.2*
COc1ccc(N=C2SC(CC(=O)Nc3cccc(Cl)c3)C(=O)N2Cc2ccco2)cc1 (stereo not drawn) | -6.5 | 7.4 | 19.4 | -23.9 | 53.1* | 8.8
C[C@@H]1CN([C@H](C)CO)C(=O)c2cc(NS(=O)(=O)c3cccs3)ccc2O[C@H]1CN(C)Cc1ccc(Cl)c(Cl)c1 | nt | -1.1 | 5.7 | 0.1 | nt | nt
C[C@@H]1CN([C@H](C)CO)C(=O)c2cc(NS(=O)(=O)c3ccc(F)cc3)ccc2O[C@@H]1CN(C)Cc1ccc(C(F)(F)F)cc1 | nt | 11.6 | 68.1* | 115.1* | nt | nt
Cc1ccn2cc(-c3ccc(O)c(O)c3)nc2c1 | 12.7 | 49.1 | 12.6 | 30.8 | 79.7* | -16.2
O=c1cc(-c2ccccc2)[nH]c2nc3ccccc3n12 | 13.9 | nt | nt | -73.9 | 55.1* | -5.4
O=S(=O)(c1ccccc1)N1CCN(c2cc(-c3ccccc3)nc3ncnn23)CC1 | 43.3* | nt | nt | nt | 70.3* | 32.3
O=C1C=C(N2CCOCC2)c2cccc3cccc1c23 | -0.4 | 18.2 | -3.6 | 0.6 | 3.9 | 2.0
O=C(C(=O)c1cc(Br)ccc1O)c1cc(Br)ccc1O | -0.3 | 38.6 | 18.9 | 40.8 | 33.8 | 66.0*
CN(C)CC(=O)N1C[C@@H]2N[C@H](C1)C2c1ccc(/C=C/c2ccccc2)cc1 (stereo partly drawn) | nt | -20.1 | 13.8 | -91.9 | nt | nt
